Lassa entry inh – qHTS for Inhibitors of binding or entry into cells for Lassa Virus; Potency, µM (titrated, usually from 37.9 µM), for the others: at the top dose activity change, negative = inhibition, usual class: inhibitors; 300,000 compounds, 1.2% hits; AID 540256, 2011; Lassa virus pseudotype entry inhibition, cell reporter; calls by dose curve; tested in HEK293 cells; also: potency is read from the fitted curve at half-maximal effect; nearly all actives have a fitted effect of over 50% in size
FMDV antiviral – High Throughput Screening for Foot and Mouth Disease Virus Antivirals; FMDV antiviral cell-based qHTS; Potency, µM (top dose mostly 57.9 µM), for the others: top-dose activity change, negative = inhibition, most hits filed as inhibitors; 410,000 compounds, 1.2% hits; calls by dose curve; tested in HEK293T cells; also: read-out not given here; potency is read from the fitted curve at half-maximal effect; nearly all actives have a fitted effect of over 45% in size
MARV entry inh – qHTS for inhibitors of binding or entry into cells for Marburg Virus. 300,000 compounds, 1.8% hits. Marburg virus pseudotyped entry inhibition, cell reporter. Potency, µM (titrated, usually from 37.8 µM), without a hit: top-dose activity change, negative = inhibition, actives largely listed as inhibitors; calls by dose curve; tested in HEK293 cells; also: potency is read from the fitted curve at half-maximal effect
HCMV inh – qHTS Assay for inhibitors of the human cytomegalovirus (HCMV); HFF cells, HCMV-luciferase reporter, 72 h; stronger effect = lower value; activity change, negative = inhibition, % at 57.5 µM; 410,000 compounds, 4.5% hits; in the data active = activity change below about -60%; inconclusive = no clear call, values can overlap the other calls; inactive = above about -39%
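Two compound doses tested in HFFs infected with HCMV-luciferase, MOI 1 PFU/cell, 72 h at 37C. Lysate luminescence read with OneGlo; data normalized against buffer-only and 10uM Salinomycin inhibitor controls.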
Active calls of the source: *; ? = inconclusive; . = not tested or not shown; [ ] = remark or other dose. In the library only some 6.2% were active in any assay of this set; here they are far more common. % is scaled to controls: 0 for no effect and ±100 for the full control effect.

SMILES	Lassa entry inh	FMDV antiviral	MARV entry inh	HCMV inh
O=C(NCCC1=CCCCC1)c1c(O)nc2sccn2c1=O	-19%	10%	5%	.
COc1ccc(CC(=O)NCCc2cn(C)c3ccccc23)cc1OC	.	.	.	-17
CC(=O)Nc1ccc(NC2=C(Cl)C(=O)c3ccccc3C2=O)cc1	?	28µM*	?	-101*
CC1CCC(C(C)C)C(OC(=O)Cn2c(-c3ccc(Cl)cc3)[n+](C)c3ccccc32)C1 (stereo not given)	.	?	.	-100*
COc1ccc(CCn2c(=N)c(C(=O)NCc3ccco3)cc3c(=O)n4ccccc4nc32)cc1	-26%[14.3 µM]	-2%	21µM*	?
O=C1c2oc3ccccc3c(=O)c2C(c2ccccc2)N1Cc1ccc2c(c1)OCO2 (stereo not given)	10%[46.1 µM]	26%	.	13
O=C(c1ccc(Cl)cc1)C1CCCN(Cc2cccc3cnccc23)C1 (stereo not given)	.	?	.	-62*
O=C(c1cccs1)c1ccc(-c2cccs2)s1	?	-51%	11µM*	11
COC1=CC(=O)c2nc(Cl)ccc2C1=O	.	10µM*	.	-101*
COc1ccccc1N(C)S(=O)(=O)c1ccc(Cl)c(C(=O)OCc2c(C)noc2C)c1	11µM*	?	?	-31
CC(C)N1CCc2c(sc(NC(=O)c3ccc([N+](=O)[O-])o3)c2C(N)=O)C1	.	.	.	-98*
CC1(C)CC(=O)C2=C(C1)NC(Nc1nc3ccccc3o1)=NC21CCCC1	3%	5%	?	6
CN1CCC2(CC1)Nc1nc(SCc3ccc(Cl)cc3)nn1C1=C2CN(C)CC1	14µM*	-24%	?	-27
CCOC(=O)N1CCC(NC(=O)C2CCCN(S(=O)(=O)c3ccc4c(c3)oc(=O)n4C)C2)CC1 (stereo not given)	-16%	.	9%	-63*
CC(Cc1cccs1)NC(=S)Nc1ccc(Cl)cc1 (stereo not given)	-4%	21%	?	-92*
N[C@H](C(=O)O)[C@@H]1CC(Cl)=NO1	.	-17%	.	.
CCCc1nn2c(=O)cc(COC(=O)c3cccc(NC(=O)COc4ccccc4C)c3)nc2s1	?	14µM*	.	20
C=CCNC(=S)NNC(=O)c1ccncc1	.	2%	.	-64*
Nc1ccc2[nH]ncc2c1	-6%	-17%	15%	-61*
COc1cc(-c2ccccc2)nc(N)n1	12µM*	77%	?	71
O=C(Nc1cccc(-c2nnc(-c3ccco3)o2)c1)c1ccccc1	-26%[46.1 µM]	-27%	?	-2
N#CCSc1nc2c(sc(=S)n2Cc2ccco2)c(=O)n1-c1ccc(F)cc1	-10%	?	?	-107*
Cc1ccc(-c2nnn(CC(=O)N(CC(=O)NC3CCCCC3)c3ccc(F)c(Cl)c3)n2)o1	13µM*	13%	?	-12
CCOC(=O)[C@]12Cc3cc4ccccc4cc3[C@H]1N(Cc1ccccc1)C(=O)c1cc(OC)ccc12	.	7.9µM*	.	-91*
COc1ccc(CC(=O)NCC(c2cccs2)S(=O)(=O)c2ccc(F)cc2)cc1 (stereo not given)	-25%[46.1 µM]	-19%	.	-2
SMILES	Lassa entry inh	FMDV antiviral	MARV entry inh	HCMV inh
C=CCOC(=O)N[C@H](C(C(=O)OC)=C(C)NCc1ccccc1)c1ccc(Br)cc1	.	.	7%[14.2 µM]	.
O=C(Nc1ccccc1C(F)(F)F)N1CCC2(CC1)Oc1ccccc1C(=O)N2Cc1ccccc1F	.	-18%	?	-74*
Cc1ccnc(NC(=O)CS(=O)(=O)Cc2ccccc2)c1	-7%	34%	27%	-99*
COc1ccc(C(C(=O)NC2CCCCC2)N(C(=O)CCl)c2ccc(Cl)cc2)cc1 (stereo not given)	?	16µM*	?	-101*
COc1ccc(-c2nc3scc(CCNS(=O)(=O)c4ccc(F)c(C(F)(F)F)c4)n3n2)cc1OC	-20%[46.1 µM]	3%	.	-31
COc1cccc(CNC(=O)C(C)n2c(=O)cc(-c3ccccc3)c3c(C)nn(C)c32)c1 (stereo not given)	-9%[46.1 µM]	-10%	.	-6
COc1ccc(/C=N/NC(=O)CCSc2nc3ccccc3s2)cc1OC	-6%	0%	-15%	-7
C#Cc1cccc(C(=O)NCc2nc(-c3ccccc3NC(=O)C3CCCO3)oc2C)c1 (stereo not given)	.	-7%	.	.
CCOC(=O)NC(=O)CSc1nc(C)cc(C)c1C#N	-19%	18%	0%	87
c1ccc(CN2CCC3(CCCc4ccccc43)CC2)cc1	?	?	6.3µM*	-7
CC(=O)N1CCC2(CC1)OC(=O)C(C)=C2C(=O)Nc1cc(C)ccc1C	27%[46.1 µM]	0%	.	?
Cc1cccc(N2CCN(C(=O)c3c(C)oc4nc(C)nc(N5CCCC5)c34)CC2C)c1 (stereo not given)	-7%[46.1 µM]	-13%	.	-31
COC(=O)c1cc(CNC(=O)c2ccc3ncccc3c2)cc(NC(=O)c2ccccc2Cl)c1	.	3%	.	.
COc1ccc(NC(=O)Cn2cc(C(=O)C3CCCCC3)c3ccccc32)cc1	1%[46.1 µM]	-11%	2%[46.1 µM]	14
O=C(NCCC1=CCCCC1)C1CCC(CNc2nc(=S)[nH]c3ccccc23)CC1 (stereo not given)	.	-17%	-6%[46.1 µM]	-62*
CCC[C@H]1[C@@H](NS(=O)(=O)Cc2ccccc2)CC[C@@]23CCCN2C(=O)CCC[C@@H]13	.	.	.	-2
COc1cc(/C=C(/C#N)C(=O)NCc2ccccc2)cc(OC)c1OC	.	?	.	23
Cn1c(NN=O)nc2ccccc21	?	2%	?	-100*
CCc1cc(C(=O)NCC2Cc3cccc(-c4ccc(C(=O)OC)cn4)c3O2)no1 (stereo not given)	.	-5%	.	.
CCOC(=O)c1cc([N+](=O)[O-])cc([N+](=O)[O-])c1Sc1ncnc2nc[nH]c12	1.4µM*	22µM*	?	15
O=C(O)[C@@H]1C[C@@H](O)CN1	.	.	.	17
COc1cccc(C2(CC(=O)N3CCC(c4nc5ccccc5o4)CC3)CC(=O)N(C)C2=O)c1 (stereo not given)	.	25%	.	.
O=C1Nc2c(Cl)cc(Cl)cc2C12Nc1ccccc1S2 (stereo not given)	.	.	.	-22
O=C(NC(=S)Nc1ccc(N2CCOCC2)cc1)c1ccc(Cl)cc1	-2%	?	?	-1
CCOC(=O)CCC(NC(=O)CCC(=O)NC(CCC(=O)OCC)C(=O)OCC)C(=O)OCC (stereo not given)	8%	-12%	-16%	-34
Cc1cnc(-n2ncc(C(=O)NCCc3ccncc3)c2-c2cccs2)nc1-c1ccc(F)cc1	.	-6%	.	.
O=C(O)c1ccc(Nc2nc3ccccc3nc2NS(=O)(=O)c2ccc(F)cc2)cc1	.	16%	.	21

Screening data: PubChem BioAssay, National Center for Advancing Translational Sciences (NCATS)
